aSyn 5UTR act – Activators working through SNCA 5'UTR binding (MLPCN) | alpha-synuclein 5'UTR reporter, activators screen | activity score, % (tested at 7.5 µM), hits read low | hit rate 7.1% among 300,000; in the data active = activity score below about -60%
Of the large screens only hits and unclear results are named; the others gave an inactive call. A selection follows.

C=C(C=O)C[C@@H]1C[C@H](O)C2OC3C[C@]4(C)OC5/C=C\CC6OC7C(CC=CCC6OC5CCCC4OC3CC2O1)OC1CC2OC3CC(=O)OC3C[C@@H](C)C[C@@]2(C)OC1C[C@@H]7C (stereo partly specified)	none
COc1cc2c(c(OC)c1OC)-c1ccc(O)c(=O)cc1C(NC(C)=O)CC2 (stereo unspecified)	none
CC(C)c1ccc(N2C(=O)NC(=O)/C(=C/C=C/c3ccco3)C2=O)cc1	aSyn 5UTR act -130
CC(C)(C)C(=O)c1cn(CC(=O)NCc2ccco2)c2ccccc12	aSyn 5UTR act -143
Cc1cc(N(CCCl)CCCl)ccc1/C=N/N=C(\N)c1cnccn1	aSyn 5UTR act -74
Cc1ccc(N2C(=O)NC(=O)/C(=C/C=C/c3ccco3)C2=O)cc1	aSyn 5UTR act -76
COc1ccc(C[C@H]2NC[C@H](O)[C@H]2OC(C)=O)cc1	none
Cc1ccc2cc(C=C(C#N)C#N)c(Cl)nc2c1	aSyn 5UTR act -79
CCCCN=C[C@]12CCC(O)CC1(O)CCC1[C@@H]2CC[C@]2(C)[C@H](C3C=CC(=O)O3)CCC12O (stereo partly specified)	none
CN1CCN(c2ccc([N+](=O)[O-])c3no[n+]([O-])c23)CC1	none
CC1CCC/C=C/C2CC(O)CC2C(O)/C=C/C(=O)O1 (stereo unspecified)	none
CC(=O)O[C@@]12CO[C@@H]1C[C@@H](O)[C@@]1(C)C(=O)[C@H](O)C3=C(C)[C@@H](OC(=O)[C@H](O)[C@@H](NC(=O)c4ccccc4)c4ccccc4)C[C@@](O)([C@@H](OC(=O)c4ccccc4)C12)C3(C)C (stereo partly specified)	none
Cn1ncnc2c(=O)n(C)c(=O)nc1-2	none
CCOC(=O)c1cc2c(cn1)[nH]c1ccccc12	aSyn 5UTR act -142
CN(C)C(Cc1ccccc1)C(=O)c1c[nH]c2ccccc12 (stereo unspecified)	aSyn 5UTR act -64
COc1ccc(CNCCc2c(C)[nH]c3ccc(OC(F)(F)F)cc23)c(OC)c1	none
COc1ccccc1CN1CCCC(C(=O)c2ccccc2SC)C1 (stereo unspecified)	none
CCC(=O)N1CC(=O)Nc2ccc(Br)cc2C1c1ccccc1 (stereo unspecified)	aSyn 5UTR act -71
CC(=O)Nc1ccccc1C(=O)OCc1cccc(F)c1	aSyn 5UTR act -85
O=C(c1ccc2c(c1)ncn2C1CCCCC1)N1CCC2(CC1)OCCO2	aSyn 5UTR act -171
COc1ccc2nc(NC3=NCCN3)sc2c1	aSyn 5UTR act -209
CCC(C)c1ccc(N2C(=O)NC(=O)/C(=C/c3cccn3CCOc3ccc(C)cc3)C2=O)cc1 (stereo unspecified)	aSyn 5UTR act -65
C[C@@]1(CO)[C@H](O)CC[C@@]2(C)[C@H]1CC[C@H]1C[C@@H]3C[C@@]12CC[C@]3(O)CO	none
Cc1ccc2nc(N3CCN(C)CC3)[nH]c2c1	aSyn 5UTR act -96
CC(Cc1ccccc1)NC(=O)NC(C)Cc1ccccc1 (stereo unspecified)	aSyn 5UTR act -134
CC(=O)O[C@@H]1/C=C/[C@](C)(O)C[C@@H](C)C/C=C/[C@H]2[C@H](O)C(C)=C(C)[C@H]3[C@H](Cc4ccccc4)NC(=O)[C@@]123	none
Nc1c2c(nc3sc4c(c13)CCCC4)CCCCC2	aSyn 5UTR act -170
O=c1c2ccccc2nc(/C=C/c2ccc([N+](=O)[O-])o2)n1-c1ccc(O)cc1	none
CN(C)C(=O)On1c(-c2ccccc2)nc2ccc(Cl)cc21	aSyn 5UTR act -71
CC(Cc1ccccc1)N1Cc2ccccc2C1 (stereo unspecified)	aSyn 5UTR act -65
C=C1C(=O)O[C@@H]2C[C@@H](C)[C@@H]3C=CC(=O)[C@@]3(C)[C@@H](OC(=O)CC(=O)O[C@H]3[C@@H]4C(=C)C(=O)O[C@@H]4C[C@@H](C)[C@@H]4C=CC(=O)[C@]43C)[C@H]12	none
CN(C)c1ccc(-[n+]2c(-c3ccccc3)cc(-c3ccccc3)cc2-c2ccccc2)cc1	none
CC1=CC(=C2C(=O)NC(=S)NC2=O)C=C(C(F)(F)F)N1Cc1ccccc1	none
CC(C)(C)c1ccc(C(=O)C2CCCN(Cc3ccon3)C2)cc1 (stereo unspecified)	aSyn 5UTR act -124
Nc1ccc2c(c1)oc1ccccc12	aSyn 5UTR act -113
Cc1cccc(-n2c(O)c(/C=C3/C(c4ccccc4)=Nc4ccccc43)c(=O)[nH]c2=O)c1	aSyn 5UTR act -174
Cc1ccc2cc3cc(C(=O)N4CCC5(CC4)OCCO5)oc3nc2c1	aSyn 5UTR act -69
CC(Cc1ccccc1)NC(=O)c1ccc(N)cc1 (stereo unspecified)	aSyn 5UTR act -110
Cc1cc(C)cc(N2C(=O)NC(=O)/C(=C\C=C\c3ccco3)C2=O)c1	aSyn 5UTR act -116

From PubChem
